# Test results: PubChem BioAssay AID720649 (The Scripps Research Institute Molecular Screening Center, 2013)
# The list shows a part of the results. The source made the active and inactive calls. How the calls were made is not given here.
# Assay: TO-PRO-1 dye complex inhibitors on d(CAG) DNA, dose response, counter-screen, biochemical, fluorescence, late stage (AID 720649)
# Conditions: d(CAG) DNA duplex TO-PRO-1 dye displacement
smiles,measurement,value
O=C1CC(=O)N(Cc2ccccc2)C(=O)N1CCCCCCN1C(=O)CC(=O)N(Cc2ccccc2)C1=O,IC50,6.7 µM (active)
